The results in this text go back to PubChem BioAssay (Tox21).

Values joined by “and” are separate entries in the source; they are usually repeats but may differ in a detail not shown here. Identical values can stand only once. Results filed as inconclusive are left out. A number with no mark means an inactive call. Active and inactive are the calls of the source. Calls come from the whole dose curve; as a rule, active = well fitted activation curve with a large enough effect in the repeat runs; inconclusive = weak or mixed curves; inactive = no such curve, though single readings can be large or run the other way.
% is set by controls: 0 for no effect and ±100 for the full control effect; potency is the fitted concentration of half-maximal effect.

This experiment in a line: qHTS assay for small molecules that induce genotoxicity in human embryonic kidney cells expressing luciferase-tagged ATAD5 (AID 651632). Note: nearly all actives have a fitted effect of over 15% in size. The note with it: HEK293T ATAD5-luciferase induction, 16 h; series mostly up to 83.3 µM; activation: at the top concentration. The source says: U.S. Tox21 Program National Center for Advancing Translational Sciences [NCATS] NIH Chemical Genomics Center [NCGC] U.S. Environmental Protection Agency [EPA] National Institutes of Environmental Health Sciences [NIEHS] National Toxicology Program [NTP] U.S. Food and Drug Administration [FDA] Tox21 Assay Overview: As cancer cells divide rapidly and during every cell division they need to duplicate their genome by DNA replication. The failure to do so results in the cancer cell death. Based on this concept, many chemotherapeutic agents were developed but have limitations such as low efficacy and severe side effects etc. A new cell based assay was developed to find the compounds that effectively block DNA replication either by directly damaging DNA or by inhibiting other cellular mechanisms. Enhanced Level of Genome Instability Gene 1 (ELG1; human ATAD5) protein levels increase in response to various types of DNA damage. Using a luciferase reporter-gene tagged with ATAD5, a cell-based assay [developed by Kyungjae Myung, NHGRI, NIH] was used to measure the induction of ATAD5 in human embryonic kidney cells (HEK293T). So, increase in luciferase activity can be used to identify the compounds that cause genetic stress.
Tox21 Assay Protocol Summary: For genotoxicity screening, 2,000 cells in 5 uL/well were dispensed into white, solid-bottom 1536-well plates using a Multidrop Combi (Thermo Scientific) dispenser. Following transfer of 23 nL compound or DMSO vehicle by a pin tool, the plates were incubated 16 hr at 37C and 5% CO2. 5 ul Amplite (AAT Bioquest, Inc.) was then added to each plate and following 30 min incubation at room temperature, luciferase activity was quantified on a ViewLux CCD-based plate reader.
(In general: Quantitative high-throughput screening tests each substance at several concentrations.)
With `CCOc1cc(OCC)c(C(C)=O)cc1OCC`, the “activation” value is 3.07%. With `CCC(C)CCCC(C)(C)O` (stereo not given), the “activation” value was 1.09%.

For `CCCC(=O)OCCC(C)C`, the “activation” value is 1.71%. Turning to `CCCCCC1CCC(=O)O1` (stereo not given), the “activation” value was -0.44%. Still for that read-out and setting: in the case of `Cc1c(N=C=O)cccc1N=C=O` it was 0.295% [at 95.3 µM]. Still for that read-out and setting: in the case of `Cc1c(Cl)cccc1[N+](=O)[O-]` it was 0.874%; in that of `Cc1c(Nc2ncccc2C(=O)O)cccc1C(F)(F)F`, 1.79% [at 39.1 µM]; in that of `O=C(OCCCCCOC(=O)c1ccccc1)c1ccccc1`, 1.36%.

Turning to `CC(O)CN` (stereo not given), the “activation” value was -1.64%.

Turning to `CC1(C)CC(=O)CC(C)(C)N1`, the “activation” value was 3.75%. Take `C=C(C)C(=O)OCCCCCCCCCCOC(=O)C(=C)C`: the “activation” value is -0.323%. Same read-out and setting: in the case of `CC(C)CCCCCOC(=O)CS` it was -1.42%. Same read-out and setting: as for `O=C(O)CCc1nc2ccccc2[nH]1`, the figure is -1.86%. Same read-out and setting: as for `CC1(C)CC(O)CC(C)(C)N1[O]`, the figure is 2.18%. For the compound `NCCOCCOCCN`, the “activation” value is -2.02%. Same read-out and setting: in the case of `Cc1c(Cl)cccc1Nc1ccccc1C(=O)O` it was -7.92%; in that of `O=C(Cl)c1ccc(F)c(Cl)c1`, 5.27%; in that of `CC(Cc1ccccc1)(NC(=O)CN)c1ccccc1` (stereo not given), -1.52%.

Turning to `C=C[Si]1(C)O[Si](C)(C=C)O[Si](C)(C=C)O[Si](C)(C=C)O1` (stereo not given), the “activation” value is 0.67%. On to `O=C(O)c1ccccc1-n1cc(C(=O)O)c(=O)c2cc(Nc3c(F)cc(F)cc3Cl)c(Cl)cc21`, for which the “activation” value is -1.84%. Regarding `CCOC(OCC)OCC`, the “activation” value was 0.873%.

As to `Nc1cccc2c(=O)[nH][nH]c(=O)c12`, the “activation” value is 0.731% [at 95.3 µM].

Regarding `O=C(N[C@@H](Cc1ccccc1)[C@@H](O)C(=O)N1C[C@@H](O)[C@@H](O)C1)c1cc2cc(Cl)ccc2[nH]1`, the “activation” value was -8.44%. Still for that read-out and setting: in the case of `O=C(O)c1cccnc1Nc1cccc(C(F)(F)F)c1` it was 3.74%; in that of `CCCC1CCCC(=O)O1` (stereo not given), 2.74%. In the case of `O=C(O)c1cc(C(=O)O)c(C(=O)O)cc1C(=O)O`, the “activation” value was 0.62%. On to `CCC(C)C1N=C(C)C(C)S1` (stereo not given), for which the “activation” value is -1.95%.

Regarding `C=CCCC`, the “activation” value is 0.924% [at 95.3 µM]. On to `O=C(Nc1ccc2c(c1)Cc1ccccc1-2)C(F)(F)F`, for which the “activation” value is 4.52%.

For `Clc1nc2ccccc2nc1Cl`, the “activation” value was 3.29% [at 95.3 µM]. As for `CC(C)C[C@H](NC(=O)[C@H](Cc1ccccc1)NC(=O)c1cnccn1)B(O)O`, the Potency was 21.1 nM (active) and 18.8 nM (active).

On to `CC(=O)c1ccc(Cl)c(Cl)c1Cl`, for which the “activation” value is -5.91%.

Regarding `S=c1[nH][nH]c(=S)s1`, the “activation” value is -3.34%. `Oc1ccc(Oc2ccccc2)cc1`: the “activation” value is 1.38%.

As for `CC(=O)Nc1ccn(C2COC(COC(=O)c3ccccc3)O2)c(=O)n1` (stereo not given), the “activation” value is -0.21%. On the same count and under the same terms, as for `CC(=O)c1cccnc1`, the figure is 0.844%; as for `C1CCN(CN2CCCCC2)CC1`, -0.282%; as for `Sc1nc(S)nc(S)n1`, -2.91%. Consider `CCCCCCCCCCCCCCCCN`, for which the “activation” value is 3.48%. As to `CC1=CC(=C(c2ccc(N)cc2)c2ccc(N)cc2)C=CC1=N`, the Potency entry was “inactive”.
